Several values for one entry are separate records, joined by “and”; a condition that tells them apart may be missing. Equal entries are not always repeated. Records with an inconclusive call do not appear. Some compounds were tested as several samples or in several runs, with calls that do not always agree. Activity calls are given as the source filed them. Unless noted, calls follow the shape of the dose curve; as a rule, active = well fitted curve in the direction sought with a large enough effect; inconclusive = small, poorly fitted or top-dose-only effect, or another doubt; inactive = no such curve, though single readings can be large; an effect the other way counts as inactive or inconclusive.
Key:
[1] = molecular target: Hexokinase-4 (Homo sapiens) + Glucokinase regulatory protein (Homo sapiens) (UniProt P35557+Q14397); experiment: qHTS assay for inhibitors of recombinant human GCK-GKRP interaction: HTRF assay (AID 743207);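 also: 0% = DMSO with GCK present and -100% = DMSO wells lacking GCK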
Chain of Hexokinase-4 (Homo sapiens) + Glucokinase regulatory protein (Homo sapiens) (P35557 whole entry, looked up): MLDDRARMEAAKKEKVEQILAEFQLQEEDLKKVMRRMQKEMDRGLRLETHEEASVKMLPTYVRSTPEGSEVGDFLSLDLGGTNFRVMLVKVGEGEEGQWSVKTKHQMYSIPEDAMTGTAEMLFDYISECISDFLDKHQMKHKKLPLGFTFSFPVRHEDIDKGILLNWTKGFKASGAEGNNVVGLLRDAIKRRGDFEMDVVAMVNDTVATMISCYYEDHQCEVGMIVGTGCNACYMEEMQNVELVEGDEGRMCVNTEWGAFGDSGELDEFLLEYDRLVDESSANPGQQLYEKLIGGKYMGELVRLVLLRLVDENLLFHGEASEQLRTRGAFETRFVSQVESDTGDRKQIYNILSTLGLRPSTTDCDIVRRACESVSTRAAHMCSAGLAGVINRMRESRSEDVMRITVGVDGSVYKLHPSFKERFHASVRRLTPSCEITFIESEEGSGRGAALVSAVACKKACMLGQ
Chain of Hexokinase-4 (Homo sapiens) + Glucokinase regulatory protein (Homo sapiens) (Q14397 whole entry, looked up): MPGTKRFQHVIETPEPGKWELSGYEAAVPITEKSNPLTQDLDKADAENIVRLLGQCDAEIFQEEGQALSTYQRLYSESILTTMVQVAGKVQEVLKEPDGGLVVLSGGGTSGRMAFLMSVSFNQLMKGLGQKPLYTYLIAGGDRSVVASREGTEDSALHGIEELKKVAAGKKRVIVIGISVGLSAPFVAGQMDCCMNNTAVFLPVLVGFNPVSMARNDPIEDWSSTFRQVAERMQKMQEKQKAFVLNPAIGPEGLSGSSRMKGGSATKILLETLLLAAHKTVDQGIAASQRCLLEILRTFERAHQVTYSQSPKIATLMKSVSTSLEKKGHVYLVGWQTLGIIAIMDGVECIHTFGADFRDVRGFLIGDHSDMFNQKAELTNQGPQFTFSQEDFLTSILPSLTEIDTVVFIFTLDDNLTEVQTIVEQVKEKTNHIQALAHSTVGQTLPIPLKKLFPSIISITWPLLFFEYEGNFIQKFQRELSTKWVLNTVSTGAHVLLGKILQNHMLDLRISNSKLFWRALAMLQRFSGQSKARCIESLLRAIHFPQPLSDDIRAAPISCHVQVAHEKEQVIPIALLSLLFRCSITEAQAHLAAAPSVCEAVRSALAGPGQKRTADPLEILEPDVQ
Method in brief: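 After 60 min equilibration at room temperature with anti-FLAG XL665 and anti-GST antibodies, FRET ratio (665/615 nm, excitation 320 nm) was read. Proteins: GST-GCK and FLAG-GKRP, each 5 nM, plus 2 uM S6P, pH 7.1 buffer; GCK-free wells define minimum signal.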

[2] = qHTS Assay for Identifying Gametocytocidal Compounds (AID 743244);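 also: % is scaled to controls: 0 for no effect and ±100 for the full control effect; actives lower the fluorescent signal which means gametocytes are killed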; conditions: P. falciparum 3D7 stage III-V gametocytes, alamarBlue, 72 h; max response: stronger effect = lower value
Method in brief: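 P. falciparum 3D7 stage III–V gametocytes (20,000 cells/well) were exposed to compounds for 72 h at 37 °C, 5% CO2. AlamarBlue was then added for 24 h; decreased resorufin fluorescence (Ex 525/Em 598 nm) indicated loss of viability.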

[3] = qHTS assay for cell viability of HEK293 cells (AID 743288); conditions: ATP luminescence (CellTiter-Glo), 18 h; max response: stronger effect = lower value; also: % is scaled to controls: 0 for no effect and ±100 for the full control effect; nearly all actives have a fitted effect of over 50% in size
Method in brief: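 Total intracellular ATP, measured with a luciferase-coupled reagent, indicates the number of viable HEK293 cells. Exposure to test chemicals lasts 18 h at 37 C in 1,536-well format at 2,000 cells/well.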

[4] = qHTS profiling of the MIPE4 collection as inhibitors of Plasmodium falciparum (3D7) proliferation (AID 743344; call rule not given here;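 also: scaled between DMSO vehicle wells and 0.29 µM artemisinin as full inhibition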); conditions: P. falciparum 3D7 in erythrocytes, SYBR Green DNA fluorescence, 72 h; at 28.5 µM (top of the series) unless noted
Method in brief: (§1)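 Erythrocytes infected with P. falciparum (0.3% parasitemia, 2.5% hematocrit) incubated with compounds 72 h at 37 C, 5% CO2. Lysis with saponin/Triton buffer containing SYBR Green I, overnight at room temperature in the dark; DNA fluorescence (485/535 nm) normalised to 0.29 uM artemisinin and DMSO.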

[5] = qHTS profiling of the MIPE4 collection as inhibitors of Plasmodium falciparum (DD2) proliferation (AID 743345; call rule not given here); conditions: P. falciparum Dd2 in erythrocytes, SYBR Green DNA, 72 h; at 28.5 µM (top of the series) unless noted
Method in brief: as §1

[6] = qHTS profiling of the MIPE4 collection as inhibitors of Plasmodium falciparum (DD2) proliferation (Rep 2) (AID 743346; call rule not given here); conditions: P. falciparum Dd2 in erythrocytes, SYBR Green DNA, 72 h; at 28.5 µM (top of the series) unless noted
Method in brief: as §1

[7] = qHTS profiling of the MIPE4 collection as inhibitors of Plasmodium falciparum (HB3) proliferation (AID 743347; call rule not given here;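 also: plate controls were DMSO vehicle wells for no effect and artemisinin wells for full effect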); conditions: P. falciparum HB3 in erythrocytes, SYBR Green DNA, 72 h; at 28.5 µM (top of the series) unless noted
Method in brief: as §1

[8] = High-throughput drug toxicity screening in the BPDCN cell line Gen2.2 (AID 1224824; call rule not given here;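 also: cells exposed to compounds for 48 h before reading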); conditions: Gen2.2 BPDCN cells; at 45.8 µM (top of the series) unless noted
Method in brief: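 CellTiter-Glo luminescence read after 48 h compound exposure at 37 C defines viability; percent activity set with DMSO as 100% and bortezomib (9.2 uM final) as 0%. 500 exponentially growing cells per well, RPMI plus 10% FBS.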

[9] = High-throughput drug toxicity screening in the BPDCN cell line Cal-1 (AID 1224825; call rule not given here); conditions: Cal-1 BPDCN cell viability, qHTS; at 45.8 µM (top of the series) unless noted
Method in brief: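 500 Cal-1 cells/well, RPMI + glutamine + 10% FBS (phenol red-free); cpd added by pin tool; 48 h, 37C, 5% CO2; CTG 15 min RT, lumi read. Normalised: DMSO 100%, bortezomib 9.2 uM 0%.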

[10] = qHTS assay for measurement of the activity of small molecule inhibitors on Zika virus induced Caspase-3 activity in human iPSC derived neural progenitor cells (hNPCs) (AID 1224857); also: nearly all actives have a fitted effect of over 65% in size; also: potency is read from the fitted curve at half-maximal effect
Method in brief: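 hNPCs seeded 350 cells/well, cultured 16–20 h; compounds added 1 h before ZIKV (2 FFU/cell), 37 C 6 h. Caspase-Glo 3/7 luminescence after 30 min RT; % inhibition from induction scaled to uninfected (0%) and infected (100%) wells.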

[11] = qHTS assay for measurement of the activity of small molecule inhibitors on Zika virus induced Caspase-3 activity in human astrocytoma cells (AID 1224859);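 also: plate controls were ZIKV-infected untreated cells for no effect and uninfected cells for full effect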
Method in brief: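 Luminescence read-out (Caspase-Glo 3/7, 30 min RT) of caspase activity in SNB-19 cells infected 6 h with ZIKV, 2 FFU/cell, after 1 h compound pretreatment; % inhibition from induction normalised to uninfected (0%) and infected (100%) wells.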

[12] = qHTS Screen of the MIPE 4.0 Collection Against Ewings Sarcoma (TC32) (AID 1259256); also: nearly all actives have a fitted effect of over 45% in size; also: potency is read from the fitted curve at half-maximal effect
Method in brief: (§2)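 Cells plated in serum-containing RPMI (5% FBS) and treated with compound dilutions for 48 h. Readout luminescent viability; normalization relied on vehicle (no inhibition) and media-only columns (full inhibition).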

[13] = qHTS assay to identify small molecule inhibitors of chordoma cells - UCH-1 (AID 1259355); also: % is scaled to controls: 0 for no effect and ±100 for the full control effect; nearly all actives have a fitted effect of over 55% in size
Method in brief: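 Seed 800 cells per well; incubate overnight at 37 C, 5% CO2. Add test compounds (15 concentrations), then the auranofin–topoisomerase-agent combination. Incubate 48hr, add CellTiter-Glo, wait 30min, read luminescence.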

[14] = qHTS assay to identify small molecule inhibitors of chordoma cells - UCH-2 (AID 1259356); also: % is scaled to controls: 0 for no effect and ±100 for the full control effect
[15] = qHTS Screen of the MIPE 4.0 Collection Against Ewings Sarcoma (EW8) (AID 1259255);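 also: 100% = DMSO-treated cells and 0% = medium-only wells without cells; nearly all actives have a fitted effect of over 35% in size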
Method in brief: as §2

[16] = qHTS Screen of the MIPE 4.0 Collection Against Ewings Sarcoma (RDES) (AID 1259252); also: nearly all actives have a fitted effect of over 35% in size; also: potency is read from the fitted curve at half-maximal effect
Method in brief: as §2

[17] = qHTS Screen of the MIPE 4.0 Collection Against Ewings Sarcoma (TC71) (AID 1259253); also: nearly all actives have a fitted effect of over 40% in size; also: potency is read from the fitted curve at half-maximal effect
Method in brief: as §2

[18] = qHTS profiling for inhibitors of Plasmodium falciparum (3D7) proliferation (AID 743322; call rule not given here;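 also: infected erythrocytes exposed to compound for 72 h before lysis; 100% = DMSO vehicle wells and 0% = 0.29 µM artemisinin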); conditions: P. falciparum 3D7 proliferation, at 28.7 µM (top of the series)
Method in brief: as §1

[19] = qHTS profiling for inhibitors of Plasmodium falciparum (DD2) proliferation (AID 743323; call rule not given here); conditions: at 28.7 µM (top of the series), lower = more inhibition
Method in brief: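 1536-well qHTS; infected RBCs 0.3% parasitemia/2.5% Hct final; cpd 72 h 37 C 5% CO2; lysis buffer + SYBR Green I, o/n RT dark; FI 485/535; norm. to 0.29 uM artemisinin and DMSO, plate-stack corrected.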

[20] = qHTS profiling for inhibitors of Plasmodium falciparum (HB3) proliferation (AID 743324); conditions: Plasmodium falciparum HB3 blood-stage proliferation; at 28.7 µM (top of the series);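 also: 100% = DMSO vehicle wells and 0% = artemisinin-treated control wells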
Method in brief: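 P. falciparum HB3 grown in erythrocytes (0.3% parasitemia, 2.5% hematocrit final) with compound for 72 h at 37 C, 5% CO2. Parasite DNA detected by SYBR Green after saponin/triton lysis overnight; normalized to 0.29 uM artemisinin and DMSO.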

Row | SMILES | Potency [1] | max response [2] | max response [3] | parasite growth, % of DMSO control [4] | parasite growth remaining, % of DMSO control (lower = more inhibition) [5] | parasite growth, % of control (lower = inhibition) [6] | growth, % of control [7] | cell viability, % of control (lower = more cytotoxic) [8] | viability (% of control) [9] | Potency [10] | Potency [11] | Potency [12] | Potency [13] | outcome [14] | Potency [15] | Potency [16] | Potency [17] | remaining parasite growth % (stronger effect = lower value) [18] [%] | activity, percent of control [19] [%] | remaining proliferation (% of control), lower = more inhibition [20] [%]
1 | Cc1cn([C@H]2C=C[C@@H](CO)O2)c(=O)[nH]c1=O | inactive | 12.3% (inactive) and 14% (inactive) | -5.34% (inactive) and -4.2% (inactive) and -3.76% (inactive) | 325% [at 57.5 µM] | 112% [at 57.5 µM] | 140% [at 57.5 µM] | 618% [at 57.5 µM] | 82.4% [at 92.2 µM] | 100% [at 92.2 µM] | inactive | inactive | inactive | inactive | inactive | – | – | – | – | – | –
2 | O=C(C1CCCCC1)N1CC(=O)N2CCc3ccccc3C2C1 (configuration not stated) | – | 3.64% (inactive) and 8.77% (inactive) | – | 61.4% | 89.3% | – | – | 246% | 105% | inactive | inactive | inactive | inactive | inactive | inactive | – | – | – | – | –
3 | COc1cc2nc(N(C)CCCNC(=O)C3CCCO3)nc(N)c2cc1OC (configuration not stated) | inactive | 19.8% (inactive) and 12.7% (inactive) | – | 64% | 88.3% | 63% | 67.3% | 230% | – | inactive | inactive | inactive | – | inactive | inactive | inactive | inactive | – | – | –
4 | CN(CCOc1ccc(NS(C)(=O)=O)cc1)CCc1ccc(NS(C)(=O)=O)cc1 | – | – | – | 115% | 89.2% | 119% | 56.2% | 181% | 112% | inactive | inactive | – | inactive | inactive | – | – | 16.6 µM (active) | – | – | –
5 | Cn1c(=O)c2[nH]cnc2n(C)c1=O | inactive | – | 2.06% (inactive) | – | 102% | – | – | 123% | 96.4% | inactive | inactive | – | inactive | inactive | – | – | inactive | – | – | –
6 | Cn1ccc2cc3c(cc21)CCN3C(=O)Nc1cccnc1 | inactive | – | – | 23.4% | 72.7% | 13.8% | 56% | 100% | – | inactive | inactive | – | inactive | inactive | – | 16.6 µM (active) | – | 25 | 23 | –
7 | Clc1ccc2nsnc2c1NC1=NCCN1 | inactive | 11.7% (inactive) and 4.37% (inactive) | – | 73.6% | 98.6% | 45.7% | 67.7% | 64.1% | – | inactive and 20.9 µM (active) | inactive | inactive | – | inactive | – | inactive | – | – | – | –
8 | Nc1c2c(nc3ccccc13)CCCC2 | inactive | – | -20.1% (inactive) | 7.17% | 15.1% | 10.3% | 20.2% | 131% | – | inactive | inactive | – | inactive | inactive | – | 26.4 µM (active) | 18.7 µM (active) | – | – | –
9 | CN(C)C(=N)N=C(N)N | – | 1.21% (inactive) and -1.21% (inactive) | – | 97.5% | 99.4% | 85.6% | 110% | 165% | – | inactive | inactive | inactive | inactive | inactive | inactive | inactive | – | 104 | 125 | 102
10 | CN(C)c1nc(N(C)C)nc(N(C)C)n1 | inactive | 17.1% (inactive) and -2.91% (inactive) | – | 89.4% | 102% | 104% | 101% | 97.5% | – | inactive | inactive | inactive | inactive | inactive | – | inactive | – | – | – | –
11 | CC1(CN2CCC(n3c(=O)[nH]c4ccccc43)CC2)OCc2ccccc2-n2cccc21 (configuration not stated) | – | – | – | 10.9% | 9.37% | 11% | 7.33% | 137% | – | inactive | inactive | 14.8 µM (active) | inactive | inactive | – | 16.6 µM (active) | 16.6 µM (active) | 21.2 | 17.6 | 0.0183
12 | CC(CCc1ccc(O)cc1)NCCc1ccc(O)c(O)c1 (configuration not stated) | inactive | 27.1% (inactive) | – | 52.3% | 64.4% | 62.7% | 92.8% | 5% | – | inactive | inactive | – | – | inactive | – | – | – | – | – | –
13 | Clc1ccc(C(c2ccccc2Cl)C(Cl)Cl)cc1 (configuration not stated) | inactive | -1.64% (inactive) and 6.44% (inactive) | – | 24.3% | 51.1% | 54.8% | 50.8% | 22.5% | – | inactive | inactive | – | inactive | inactive | – | – | – | – | – | –
14 | COc1cc2c(c(OC)c1OC)-c1ccc(OC)c(=O)cc1[C@@H](NC(C)=O)CC2 | inactive | -10.9% (inactive) and -1.99% (inactive) | -13.3% (inactive) and -14.4% (inactive) and -4% (inactive) | – | – | – | – | 10.1% | – | inactive | inactive | inactive | – | inactive | inactive | inactive | – | – | – | –
15 | CC(C(=O)O)c1cccc(C(=O)c2ccccc2)c1 (configuration not stated) | – | 3.48% (inactive) and 27.8% (inactive) | – | – | – | – | – | 152% | – | inactive | inactive | 14.8 µM (active) | inactive | inactive | – | 7.43 µM (active) | – | – | – | –
16 | CN1CCC(=C2c3ccccc3C=Cc3ccccc32)CC1 | inactive | – | – | 15% | 36% | 35.3% | 12.5% | 106% | – | inactive | inactive | – | – | inactive | – | 9.35 µM (active) | 16.6 µM (active) | – | – | –

Reference: PubChem BioAssay (NCATS)
